# PKD1 inh: PKD1 (human) kinase inhibition; PKD1 kinase fluorescence polarization assay; inhibition, % (concentration not given with the values); 200,000 tested, 0.056% active; AID 797; in the data active = inhibition above about 50%
# Redox H2O2 prof: compounds producing H2O2 with reducing agent – biochemical, NIH compound library profiling, artefact control for MLSCN library redox annotation, primary screen; DTT-dependent redox cycling H2O2, phenol red/HRP absorbance; 100% = 100 µM peroxide control, 0% = buffer; activation, % at 10 µM; 200,000 tested, 0.03% active; AID 878;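 active = activation of at least 50% relative to the plate's high and low controls in the primary single-dose screen; inactive = activation below 50%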;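 note: compound incubated with DTT at 0.8 mM final as the reducing agent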
# p97 inhibitor: blocks human p97 ATPase activity | P55072 | recombinant p97 ATPase, Kinase-Glo ATP luminescence, 3 h | inhibition, % at 8 µM | 220,000 tested, 0.42% active; in the data active = inhibition above about 15%;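 note: 0% = DMSO vehicle and 100% = wells lacking enzyme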
# SUMO HTRF inh: inhibitors of human SUMOylation (UBC9); AID 2006; inhibition, % at 35 µM; HTRF SUMOylation assay, SAE1/SAE2 + UBC9, in vitro; P63279; 290,000 tested, 0.36% active; in the data active = inhibition above about 50%, passing the limit was not always enough
# Furin inh: human furin inhibition; P09958; purified furin, fluorogenic substrate cleavage; inhibition, % at 20 µM or 30 µM; 220,000 tested, 0.061% active; AID 463115; in the data active = inhibition above about 25%
# FAS TE block: FAS thioesterase (human) inhibition; P49327; recombinant FAS-TE, OMFH fluorogenic substrate, fluorescence endpoint; inhibition, % at 15 µM; 360,000 tested, 0.67% active;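 active = compounds whose normalised, plate-corrected inhibition of enzyme fluorescence in the single-dose primary screen is 50% or more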;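 note: 0% = DMSO with enzyme and 100% = substrate without enzyme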
# p97 confirm: human p97 ATPase inhibition, confirmation | recombinant p97 ATPase, Kinase-Glo ATP luminescence | shares compounds with p97 inhibitor | inhibition, % at 8 µM | 760 tested, 44% active | AID 1517;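 active = percent inhibition of p97 ATPase above a set limit, the primary screen's mean plus 3 SD, cut at about 15% in these data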;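 note: 0% = DMSO wells and 100% = wells lacking p97 protein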
# Numbers without * were called inactive; nt = no result given. Shown are actives, neighbours in structure and some others; about 1.2% of the full set was active somewhere.
SMILES,PKD1 inh,Redox H2O2 prof,p97 inhibitor,SUMO HTRF inh,Furin inh,FAS TE block,p97 confirm
COc1ccc(-c2oc(=O)c3cc(OC)c(OC)cc3c2-c2ccc3c(c2)OCO3)cc1,nt,nt,nt,nt,nt,29,nt
COCC1CCCCN1Cc1cn[nH]c1-c1ccc2cc(OC)ccc2c1 (configuration not stated),-4,0,17*,15,-15,-3,6
O=C(NCCCCO)c1c(-c2ccccc2)oc2c1C(OCCCCCO)CCC2 (configuration not stated),nt,nt,nt,nt,nt,-10,nt
COc1ccc(-n2c(NC(=O)c3ccco3)c(C#N)c3nc4ccccc4nc32)cc1,9,0,32*,86,-14,-4,29*
O=C1CCCC/C1=C\Nc1ccc(O)cc1,-3,-2,21*,40,-24,-2,7
CCCNC(=O)C1(C)CCCN(C(=O)c2ccccc2OC(F)(F)F)C1 (configuration not stated),nt,nt,nt,nt,nt,-4,nt
COc1ccc(C2=NN(c3ccccc3)C(=O)/C2=C\c2ccc(O)c(OC)c2)cc1,-7,1,35*,74*,-16,-4,7
N#Cc1c(C#N)c(SSc2c(C#N)c(C#N)c(N)n2-c2ccccc2)n(-c2ccccc2)c1N,nt,nt,nt,nt,nt,-6,nt
Cn1c(N/N=C/c2cccs2)cc(=O)n(C)c1=O,1,0,1,24,4,-2,nt
O=C1NC(=Nc2ccc(O)cc2)S/C1=C\C=C\c1ccco1,nt,nt,36*,nt,-9,3,31*
O=C(CN1C(=O)c2cccc([N+](=O)[O-])c2C1=O)N1CCN(S(=O)(=O)c2ccccc2)CC1,nt,nt,nt,nt,nt,27,nt
CCN1CCc2c(sc(N)c2C#N)C1,-1,1,2,19,-21,-27,nt
C/C(=N\NC(=O)c1cccc(F)c1)c1ccc(Br)s1,-9,1,19*,-1,-6,-2,2
CC(C)(C)C(=O)NNc1nc(-c2ccccc2)c2cc(Br)ccc2n1,2,0,4,2,-11,3,nt
CCOC(=O)NC(=O)CSc1nc2ccccc2[nH]1,2,0,16*,-7,-28,-6,6
CCN(CC)S(=O)(=O)c1cccc(C(=O)N/N=C(\C)c2ccc(O)cc2O)c1,-6,-1,22*,20,-16,4,22*
CC(NC(=O)CN(c1cccc(C(F)(F)F)c1)S(C)(=O)=O)c1ccccc1 (configuration not stated),nt,nt,nt,-1,nt,-2,nt
COc1ccc(-c2nc(-c3ccc(NC(=O)c4ccc(Br)o4)cc3)no2)cc1OC,6,0,17*,30,-21,11,2
COc1ccc(N(CC(=O)N/N=C/c2cc(Br)c(C)o2)S(=O)(=O)c2ccc(NC(C)=O)cc2)cc1,12,0,15*,7,-26,24,7
Cc1ccccc1CN1C2=NCCCN2c2ccccc21,-4,0,15*,-7,-21,-12,1
CC1CCCN(CCCNC(=O)c2nn(C)c3c2CS(=O)(=O)c2ccccc2-3)C1 (configuration not stated),nt,nt,nt,14,nt,-7,nt
O=C(O)CSc1cc(NS(=O)(=O)c2cccc([N+](=O)[O-])c2)c2ccccc2c1O,nt,nt,27*,88*,-2,28,40*
O=C(NNc1c2ccccc2nc2ccccc12)c1ccc(O)cc1O,16,-4,35*,-5,-2,13,38*
COc1ccc(-c2oc3ccc(-c4cc(OC)c(OC)c(OC)c4)cc3c2C#Cc2ccsc2)cc1,nt,nt,nt,21,nt,32,nt
CC1(c2nnc(Cc3ccccc3)o2)CC(c2ccccc2Br)=NO1 (configuration not stated),nt,nt,nt,nt,nt,4,nt
Cc1ccc(S(=O)(=O)N2CCOCC2)cc1C(=O)Nc1ccc(-c2cn3ccsc3n2)cc1,-3,-2,17*,11,-25,3,21*
N#C/C(=C\c1ccc([N+](=O)[O-])o1)c1nc2ccccc2[nH]1,-17,1,21*,18,-10,nt,36*
CS(=O)(=O)N(CC(=O)N/N=C/c1cc([N+](=O)[O-])ccc1Cl)c1ccccc1,-4,0,2,2,-22,20,nt
O=C(N/N=C/c1c(Cl)nc2ccccn2c1=O)c1cccnc1,nt,nt,17*,21,-11,-2,9
CC(C)(C)c1cc(=O)n(-c2ccccc2)[nH]1,1,-1,34*,98,-21,-11,7

# Source: PubChem BioAssay (several laboratories)
